The entries come from a sample that favours hits as a whole.
VACV mCherry inh: inhibitors of vaccinia virus infection (mCherry reporter signal) | Potency, µM (titrated, usually from 36.5 µM), most hits filed as inhibitors | AID 720579 | Vaccinia virus mCherry reporter infection, fluorescence | hit rate 0.63% among 310,000; calls by dose curve; tested in A549 cells; note: nearly all actives have a fitted effect of over 35% in size
Vaccinia Venus: inhibitors of vaccinia virus (Venus reporter); AID 720580; Potency, µM (highest dose often 36.5 µM), usual class: inhibitors; hit rate 0.46% among 330,000; Vaccinia virus Venus reporter expression, fluorescence; calls by dose curve; tested in A549 cells; note: nearly all actives have a fitted effect of over 30% in size
Cycloheximide cs: counter-screen for Shiga toxin inhibitors: cycloheximide protein synthesis inhibition; hit rate 12% among 300,000; max response, %; AID 2314; cell reporter, cycloheximide protein synthesis inhibition counterscreen; in the data active = max response mostly above about 13%, no sharp cut-off; inactive = mostly below about 14%; note: read at 38.3 µM for the half of the compounds with a filed dose
Shiga toxin inh: blocks Shiga toxin action in Vero cells | Vero cells, Shiga toxin protein synthesis inhibition reporter | hit rate 9.2% among 290,000 | inhibition, % at 38.7 µM | AID 2315; in the data active = inhibition mostly above about 28%, no sharp cut-off; inactive = mostly below about 43%
MARV entry inh: inhibitors of Marburg virus binding or cell entry | Potency, µM (series often up to 37.8 µM), most hits filed as inhibitors | hit rate 1.8% among 300,000 | AID 540276 | Marburg virus pseudotyped entry inhibition, cell reporter; calls by dose curve; tested in HEK293 cells
Lassa entry inh: blocks Lassa virus binding to or entry into cells; Lassa virus pseudotype entry inhibition, cell reporter; hit rate 1.2% among 300,000; Potency, µM (top dose mostly 37.9 µM), actives largely listed as inhibitors; calls by dose curve; tested in HEK293 cells; note: nearly all actives have a fitted effect of over 50% in size
Hits are given with their value; – = inactive; ? = inconclusive; · = no result given; [ ] = remark or other dose.

SMILES	VACV mCherry inh	Vaccinia Venus	Cycloheximide cs	Shiga toxin inh	MARV entry inh	Lassa entry inh
CC1Cc2ccccc2N1C(=O)CNCCCN(C)C (stereo unspecified)	·	–	–	–	–	–
O=C(Nc1ccccc1)OCCOc1cccc(Br)c1	–	–	–	–	–	–
Fc1ccc(NC(=S)N2CCOCC2)c(F)c1	·	·	–	–	·	·
Cc1ccc(C(=O)O/N=C(\N)Cc2cccs2)c(Cl)c1	·	·	82.5	84.5	·	·
S=C(Nc1ccc(Cl)cc1)NC1CC2CCC(C1)N2Cc1ccccc1 (stereo unspecified)	–	–	–	–	?	–
Cc1c(/C(O)=C2/C(=O)C(=O)N(CCN3CCOCC3)C2c2cccs2)cnn1-c1ccccc1 (stereo unspecified)	·	–	40	86	?	–
O=C(COC(=O)Cn1cnc2ccccc2c1=O)Nc1ccccc1OC(F)F	–	–	·	·	–	–
C#CCOCCOCCOCCNc1nc(N2CCN(C(=O)CCCCCCCCCCNC(=O)[C@H](CCCCN)n3cc(CCO)nn3)CC2)nc(N2CCN(C(=O)CCCCCCCCCCNC(=O)[C@H](CCCCN)n3cc(CCCC(=O)O)nn3)CC2)n1	–	–	·	·	·	·
COc1ccc2c(c1)[C@@]13CCCC[C@H]1[C@@H](C2)NCC3	·	·	·	·	18µM	?
CC(=O)c1cccc(NC(=O)c2ccc(C)c(S(=O)(=O)N3CCOCC3)c2)c1	–	–	–	–	–	·
Cc1cc(C)nc(N/N=C/c2cn[nH]c2-c2ccccc2)n1	–	–	–	–	–	–
CCOc1cccc(/C=C2\NC(=S)N(c3ccccc3)C2=O)c1O	–	–	42	55	·	·
CC1=NC(=O)C(N=Nc2ccccc2)N1c1ccccc1 (stereo unspecified)	·	–	29	52	–	?
CCc1ccc(/C=C/C(=O)c2c(C)cc(C)[nH]c2=O)cc1	·	?	–	–	?	?
COc1ccc(Cl)cc1NC(=O)c1cc2c(=O)n3ccccc3nc2s1	–	–	·	·	?	–
Cc1ccc(/C=C/C(=O)c2c(C)cc(C)[nH]c2=O)cc1	·	·	–	–	23µM	?
COc1ccccc1CNc1nc(-c2ccco2)nn1S(=O)(=O)c1ccc(Cl)cc1	–	–	·	·	–	–
CCCn1c(=O)c2c(nc3n2CCCN3CCc2ccc(OC)c(OC)c2)n(C)c1=O	·	·	–	–	·	·
O=C(Cn1c(=O)oc2ccccc21)Nc1ccc(F)cc1	–	–	–	·	–	–
O=C(Nc1ccc(NC(=O)C2CCCCC2)nc1)c1ccco1	·	–	52	66	–	?
Cc1ccn2cc(-c3cc4ccccc4oc3=O)nc2c1	–	–	44	76	?	1.6µM
CCOc1ccccc1NC(=O)COC(=O)C1CCC(=O)N1 (stereo unspecified)	–	–	·	·	–	–
CCCCC(=O)Nc1ccc(C(=O)Nc2ccc3c(c2)OCO3)cc1	–	–	–	–	–	–
CCCCNC(=O)C[C@@H]1C[C@@]2(C(=O)OCC)CCCC=C2N(CCC2=CCCCC2)C1=O	–	–	·	·	·	·
c1ccc(Nc2nc(CSc3ncn[nH]3)cs2)cc1	–	–	43	68	–	–
SMILES	VACV mCherry inh	Vaccinia Venus	Cycloheximide cs	Shiga toxin inh	MARV entry inh	Lassa entry inh
Cc1cc(C(=O)COC(=O)c2ccc3c(c2)OCO3)c(C)n1CC1CCCO1 (stereo unspecified)	–	–	40.4	147.3	?	–
O=C(Nc1ccccc1F)c1ccc(Cn2cc(Cl)cn2)cc1	–	–	28	–	–	–
C#CCOCCOCCOCCNc1nc(N2CCN(C(=O)CCCCCCCCCCNC(=O)[C@H](CCCCN)n3cc(C)nn3)CC2)nc(N2CCN(C(=O)CCCCCCCCCCNC(=O)[C@H](CCCN=C(N)N)n3cc(C[C@@H](C)CC)nn3)CC2)n1	?	10µM	·	·	·	·
C(=C\c1nnc2c3ccccc3ncn12)/c1ccccc1	?	?	51	61	?	?
CCCOc1c(Cl)cc(C(=O)N(Cc2cccc(OC)c2)C2CCS(=O)(=O)C2)cc1Cl (stereo unspecified)	–	–	·	·	?	–
CCOC(=O)Cn1c(=O)c(-c2ccccc2N)nc2ccccc21	–	–	25	–	·	·
Fc1ccc(-c2csc(NC3=NCCC3)n2)cc1	–	–	21	109	–	–
CN(C)S(=O)(=O)c1cccc(NC(=S)N/N=C/c2cccc(O)c2)c1	·	·	–	–	–	–
CCNc1ccc(C(=O)Nc2ccc3nc(C)sc3c2)cc1[N+](=O)[O-]	–	–	27.3	–	–	–
O=C(/C=C/c1ccc(Br)cc1)NC(=O)c1ccccc1O	?	?	32	–	–	–
Cc1ccc(/C=C/c2nc3ccccc3[nH]2)o1	–	–	40.0	51.3	?	?
O=C(Cc1ccccc1)Nc1ccc(SC(F)F)cc1	–	–	41	–	–	–
O=C(CN1C(=O)NC2(CCCC2)C1=O)OCc1cc(=O)n2cc(Br)ccc2n1	–[7.34 µM]	–[7.34 µM]	48	67	·	·
c1ccc2ncc(-n3ccnc3)cc2c1	–	–	·	·	·	·
CC(=O)c1ccc(N(C(=O)CS(=O)CC(=O)Nc2ccc(F)cc2)C(C(=O)NC2CCCCC2)c2cccs2)cc1 (stereo unspecified)	–	–	–	–	–	–
CCN(CC)CCn1c(NCc2ccc(C)o2)nc2ccccc21	–	–	–	–	?	–
O=C(Nc1ccon1)c1cc2ccccc2oc1=O	·	·	–	–	–	?
O=[N+]([O-])c1ccc(Sc2cccc3cccnc23)cc1	–	–	26	65	–	–
O=C1C=C(NCCN2CCOCC2)C(=O)c2cnccc21	·	·	–	–	2.9µM	?
COc1ccc(NC(=O)CSc2c3c(nc4ccccc24)CCC3)c(OC)c1	?	–[7.34 µM]	–	–	2.24µM	–
CC(Sc1ncnc2sccc12)C(=O)Nc1ccc(S(=O)(=O)N2CCOCC2)cc1 (stereo unspecified)	16µM	?	·	·	–	–
CCN(Cc1ccccc1)C(=O)c1ccc2c(=O)n3c(nc2c1)CCC3	–	–	·	·	?	–
CCN(CC)S(=O)(=O)c1ccc2c(c1)nc(CCC(=O)O)n2CC	–	–	–	–	–	–
COC(=O)c1ccccc1N=Nc1c(C)noc1C	–[7.34 µM]	–[7.34 µM]	–	–	–	?
CCSc1nnc(-c2ccc(S(=O)(=O)N3CCOCC3)cc2)n1C	–	–	–	–	–	–
SMILES	VACV mCherry inh	Vaccinia Venus	Cycloheximide cs	Shiga toxin inh	MARV entry inh	Lassa entry inh
CC1CC(=O)N(c2ccc(NCCc3ccccc3)c([N+](=O)[O-])c2)C1=O (stereo unspecified)	–	–	31	68	–	–
Cc1ccc(NC(=O)CCS(=O)(=O)c2ccc3nc(C)sc3c2)cc1	–	–	–	–	·	–
CC(=O)c1ccc(NC(=O)NCCc2c[nH]c3ccccc23)cc1	–	–	·	·	–	–
Cc1cc(NC(=O)CSc2nnc(-c3ccc4c(c3)OCCO4)o2)no1	·	–	21.9	120.6	?	?
COc1ccccc1OCc1ccc(C(=O)NN)o1	·	·	19.1	42.0	·	·
COCCNC(=S)N/N=C(\C)c1ccc(O)cc1	–	–	–	–	–	–
COc1ccc(OCc2cc(C(=O)N(C)Cc3cnccn3)no2)c(Cl)c1	–	–	46	78	–	–
CSCC[C@H](NC(=O)[C@H](CCC(N)=O)NC(=O)[C@H](CCCCN)NC(=O)[C@H](CCCNC(=N)N)NC(=O)[C@H](Cc1ccc(O)cc1)NC(=O)[C@H](CCCNC(=N)N)NC(=O)[C@H](CO)NC(=O)[C@H](Cc1ccc(O)cc1)NC(=O)[C@H](CO)NC(=O)[C@H](CC(=O)O)NC(=O)[C@@H](NC(=O)[C@@H](N)Cc1ccccc1)[C@@H](C)O)C(=O)N[C@@H](C)C(=O)N[C@H](C(=O)N[C@@H](CCCCN)C(=O)N[C@@H](CCCCN)C(=O)N[C@@H](Cc1ccc(O)cc1)C(=O)N[C@@H](CC(C)C)C(=O)N[C@@H](C)C(=O)N[C@@H](C)C(=O)N[C@H](C(=O)N[C@@H](CC(C)C)C(=O)NCC(=O)N[C@@H](CCCCN)C(=O)N[C@@H](CCCNC(=N)N)C(=O)N[C@@H](Cc1ccc(O)cc1)C(=O)N[C@@H](CCCCN)C(=O)N[C@@H](CCC(N)=O)C(=O)N[C@@H](CCCNC(=N)N)C(=O)N[C@H](C(=O)N[C@@H](CCCCN)C(=O)N[C@@H](CC(N)=O)C(=O)N[C@@H](CCCCN)C(N)=O)C(C)C)C(C)C)C(C)C	·	·	–	–	·	·
CC(NS(=O)(=O)c1ccc(F)cc1)C(=O)Nc1ccc2c(c1)OCCO2 (stereo unspecified)	–	–	11.2	–	–	–
O=C(Cn1cc2c(n1)CCCC2)N1CCCc2ccccc21	–	–	18	76	·	·

High-throughput results deposited in PubChem BioAssay by National Center for Advancing Translational Sciences (NCATS).
